In assay [1] the target is Cytochrome P450 2C9 (Homo sapiens) (UniProt P11712). Briefly: qHTS Assay for Inhibitors and Substrates of Cytochrome P450 2C9 (AID 883). Also: % is scaled to controls: 0 for no effect and ±100 for the full control effect; nearly all actives have a fitted effect of over 60% in size. The following applies: recombinant CYP2C9, luciferin-H luminescence, 60 min; series mostly up to 25.6 µM. Put shortly:
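Human CYP2C9 (10nM) hydroxylated Luciferin-H (100uM, at its KM) to luciferin in 25mM KPO4. Compound was preincubated 10 min at 37C, then NADPH regeneration started a 60 min reaction at 37C. Luminescence was read after detection reagent, normalized to 57uM sulphaphenazole.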
(In general: qHTS replaces the single test concentration by a dilution series.)

For assay [2], the target named is Cytochrome P450 3A4 (Homo sapiens) (UniProt P08684). Kind of assay: qHTS Assay for Inhibitors and Substrates of Cytochrome P450 3A4 (AID 884). Also: % is scaled to controls: 0 for no effect and ±100 for the full control effect; nearly all actives have a fitted effect of over 50% in size. The following applies: recombinant CYP3A4, Luciferin-PPXE luminescence; series mostly up to 57.1 µM. In a few lines: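 Luminescent readout of luciferin produced by CYP3A4 (20 nM) dealkylation of Luciferin-PPXE, 25 uM (its KM). NADPH-driven reaction ran 60 min at RT after 10 min compound preincubation; data scaled to 57 uM ketoconazole as 100% inhibition.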

A short description of assay [3]: Confirmation and Secondary Assay for Modulators of Hemoglobin Beta Chain Splicing at IVS2 654 locus (AID 910).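 Also: per-well total GFP intensity by laser scanning cytometry after 2-day treatment; % of control where 0% means no effect.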 The following applies: HeLa EGFP-654 splicing reporter, GFP fluorescence, 48 h; series mostly up to 46.1 µM. Put shortly:
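HeLa cells stably carrying EGFP interrupted by mutant beta-globin IVS2-654 intron (CMV-driven) were treated with compound for 2 days at 37C; corrected splicing was scored as total peak GFP intensity per well (488 nm excitation, 500-520 nm emission).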

A short description of assay [4]: Confirmation and Secondary Assay for Modulators of Hemoglobin Beta Chain Splicing at IVS2 705 locus (AID 930).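 Also: GFP fluorescence per well restored by corrected splicing of the IVS2-705 intron in EGFP.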 Also: potency is read from the fitted curve at half-maximal effect.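 As to activation: HeLa cells stably expressing the EGFP-705 splicing reporter; % of control where 0% means no effect.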 The following applies: HeLa EGFP-705 splicing reporter, GFP fluorescence, 48 h; series mostly up to 46.1 µM. In a few lines: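 Stable HeLa line with EGFP disrupted by mutant beta-globin intron 2 (705). Overnight attachment, then 2 days of compound at 37C, 5% CO2. Signal: peak GFP intensity summed over objects 5-250 µm.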

For assay [5], the target named is Guanine nucleotide-binding protein G(i) subunit alpha-1 (Homo sapiens) (UniProt P63096). Kind of assay: qHTS Assay for Inhibitors of RGS12 GoLoco Motif Activity (Green Fluorophore) (AID 879).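 Also: 0% = labeled peptide with Gαi1 and full inhibition = labeled peptide alone without protein; negative values mean loss of peptide binding seen as reduced polarization.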 The settings on record: Galphai1/FITC-RGS12 GoLoco peptide, fluorescence polarization; series mostly up to 57.1 µM. Put shortly:
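A drop in FITC polarization marked displacement of the FITC-tagged RGS12 GoLoco peptide (10 nM) from Gαi1 (50 nM). Compounds were incubated 10 min at room temperature in Tris pH 7.5 buffer containing 150 mM NaCl, 0.1 mM GDP and 0.05% NP40; unlabeled peptide titration served as control.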

Assay [6] is described as follows: qHTS Assay for Identification of Small Molecule Agonists for Hypoxia Response Element Signaling Pathway (AID 914; active = well fitted activation curve with a large enough effect in the signal ratio, with a control signal flat, not every such curve was filed as active; the % refers to the signal ratio; also: % of control where 0% means no effect). The following applies: ME-180 (cervical carcinoma) HRE-bla reporter, beta-lactamase ratio, CoCl2, 17 h; hits give high values. In a few lines: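 Reporter activity (beta-lactamase, CCF4 460nm/530nm ratio) in HRE-bla ME-180 cells is recorded after 17 h compound exposure with EC50 CoCl2 at 37 degrees Celsius. AC50 values come from titration data.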

Assay [7] in a line: Cellular Toxicity (caspase-3) SHSY5Y (AID 657). The settings on record: SH-SY5Y caspase-3 activation; series mostly up to 91.7 µM. Put shortly:
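Luminescent Caspase-Glo 3/7 read-out, 1 hr room temperature, follows 16 hours of compound treatment of SH-SY5Y cells at 37 °C. Normalization: DMSO basal, 10 uM staurosporine as 100%; AC50 values from Hill-equation concentration-response fits.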

Assay [8] can be described thus: Cellular Toxicity (caspase-3) BJ (AID 658). The settings on record: BJ fibroblasts, luminescence; Potency: caspase-3 activation; series mostly up to 91.7 µM. In a few lines:
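Plated BJ cells (1000/well) rested 5 hr, received compound for 16 hr at 37 °C, then Caspase-Glo 3/7 reagent for 1 hr at room temperature before luminescence reading.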

The nature of assay [9]: Cellular Toxicity (caspase-3) MRC-5 (AID 659). The following applies: MRC-5 cells, luminescence; Potency: caspase-3 activation; series mostly up to 91.7 µM. Put shortly: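 Apoptosis readout in MRC-5 cells: luciferase light generated after caspase 3/7 cleaves a peptide-aminoluciferin substrate, measured post 16 hr compound incubation at 37 °C.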
Assay [10] in a line: Cellular Toxicity (caspase-3) Mesangial (AID 660).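 Also: combined caspase 3 and 7 activity read by Caspase-Glo luminescence; cells exposed to compound for 16 h before the caspase read.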 The following applies: mesangial cells; Potency: caspase-3 activation; series mostly up to 91.7 µM. Put shortly:
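Seed cells derived from normal human renal glomeruli, incubate 5 h, add compounds across concentrations and incubate 16 h at 37 °C. Caspase 3/7 activation is then quantified by luciferase light, with AC50 derived by Hill modeling.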

A short description of assay [11]: Cellular Toxicity (caspase-3) SK-N-SH (AID 661). The following applies: SK-N-SH caspase-3 activation, qHTS; series mostly up to 91.7 µM. In a few lines:
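Cells were seeded and incubated 5 hr at 37 °C, dosed with compound over a concentration range for 16 hr, then given Caspase-Glo 3/7 reagent for 1 hr at room temperature before luminescence reading.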

Assay [12] is described as follows: Cellular Toxicity (caspase-3) H-4-II-E (AID 663).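 Also: cells exposed to compound for 16 hr before readout.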 The following applies: H-4-II-E rat hepatoma, scaled: DMSO 0%, 100 µM tamoxifen 100%; at 92.2 µM (top of the series). In a few lines:
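Caspase 3/7 activation measured in H-4-II-E cells in complete culture medium after 16 hr treatment at 37 °C, using luciferase-coupled substrate readout; AC50 values come from Hill-equation fits of normalized concentration-response data.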

The nature of assay [13]: Cellular Toxicity (caspase-3) N2a (AID 665).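 Also: compound exposure lasted 16 h at 37 °C before readout.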 The settings on record: N2a cells, luminescence, normalized: DMSO 0%, 10 µM staurosporine 100%; series mostly up to 92.2 µM. Put shortly:
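Caspase-3/7 activation, measured as increased luminescence from aminoluciferin release, is quantified in mouse N2a cells exposed to compounds for 16 h. Values are normalized to DMSO and 10 uM staurosporine, with AC50 derived by Hill modelling.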

A short description of assay [14]: Cellular Toxicity (caspase-3) NIH 3T3 (AID 666).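 Also: caspase signal read after 16 h compound exposure; 0% = DMSO basal and 100% = 100 µM tamoxifen stimulation.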 The settings on record: NIH 3T3 caspase-3 activation, apoptosis/toxicity; series mostly up to 92.2 µM. In a few lines:
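Cells were plated at 1000 per well and incubated 5 hr at 37°C, then compound was added for 16 hr. Caspase-Glo 3/7 reagent followed for 20 min at room temperature before luminescence was read.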

A short description of assay [15]: Cell Viability - LYMP2-001 (AID 921).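 Also: 0% = DMSO only and full inhibition = tetraoctylammonium bromide control wells; nearly all actives have a fitted effect of over 70% in size.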 The following applies: LYMP2-001 lymphoblastoid cell viability; series mostly up to 92.2 µM. Put shortly:
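Cellular ATP loss read by luciferase luminescence after 24 h compound exposure at 37 C in complete medium. LYMP2-001 lymphoblastoid cells, 2500/well; qHTS concentration-response data fitted with Hill equation for AC50.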

Assay [16] concerns the target Cytochrome P450 2D6 (Homo sapiens) (UniProt P10635). Briefly: qHTS Assay for Inhibitors and Substrates of Cytochrome P450 2D6 (AID 891).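 Also: luciferin methyl ether substrate demethylated by CYP2D6 with NADPH regeneration; % is scaled to controls: 0 for no effect and ±100 for the full control effect; nearly all actives have a fitted effect of over 60% in size.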 The following applies: recombinant CYP2D6, luciferin-ME EGE luminescence; series mostly up to 57.1 µM. In a few lines: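 Luminescent read-out of luciferin formed by 5 nM human CYP2D6 demethylating 30 uM Luciferin-ME EGE (Km level) over 60 min at room temperature after NADPH regeneration addition. Data normalized to full inhibition by 1.43 uM quinidine.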

The target in assay [17] is Cytochrome P450 2C19 (Homo sapiens) (UniProt P33261). Kind of assay: qHTS Assay for Inhibitors and Substrates of Cytochrome P450 2C19 (AID 899). Also: potency is read from the fitted curve at half-maximal effect; nearly all actives have a fitted effect of over 60% in size. The following applies: recombinant CYP2C19, luciferin-H EGE luminescence; series mostly up to 57.1 µM. In a few lines: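 Human CYP2C19 (5nM) with Luciferin-H EGE at 10uM (its KM) in 50mM KPO4 was preincubated with compound for 10 min at 37C. NADPH regeneration started a 60 min 37C reaction. Luciferin was read by luminescence, normalized to 57uM ketoconazole.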

Inconclusive results are not listed. The source made the active and inactive calls. Unless noted, calls follow the shape of the dose curve; as a rule, active = well fitted curve in the direction sought with a large enough effect; inconclusive = small, poorly fitted or top-dose-only effect, or another doubt; inactive = no such curve, though single readings can be large; an effect the other way counts as inactive or inconclusive.

Chain of Cytochrome P450 3A4 (Homo sapiens) (P08684 whole entry, looked up): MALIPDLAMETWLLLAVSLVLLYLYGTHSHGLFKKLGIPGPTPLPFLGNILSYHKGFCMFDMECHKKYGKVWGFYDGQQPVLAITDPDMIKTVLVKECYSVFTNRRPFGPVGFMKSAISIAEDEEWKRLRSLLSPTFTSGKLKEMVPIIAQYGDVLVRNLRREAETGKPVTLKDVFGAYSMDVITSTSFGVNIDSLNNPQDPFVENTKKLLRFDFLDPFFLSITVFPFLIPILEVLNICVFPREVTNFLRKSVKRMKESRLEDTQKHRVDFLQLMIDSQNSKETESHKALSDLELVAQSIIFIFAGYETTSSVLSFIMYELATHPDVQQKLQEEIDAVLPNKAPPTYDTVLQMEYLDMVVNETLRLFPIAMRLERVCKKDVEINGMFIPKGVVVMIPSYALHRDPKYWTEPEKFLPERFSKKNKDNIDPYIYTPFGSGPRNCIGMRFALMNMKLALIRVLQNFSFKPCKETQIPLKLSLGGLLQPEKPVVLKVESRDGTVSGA
Chain of Cytochrome P450 2C19 (Homo sapiens) (P33261 whole entry, looked up): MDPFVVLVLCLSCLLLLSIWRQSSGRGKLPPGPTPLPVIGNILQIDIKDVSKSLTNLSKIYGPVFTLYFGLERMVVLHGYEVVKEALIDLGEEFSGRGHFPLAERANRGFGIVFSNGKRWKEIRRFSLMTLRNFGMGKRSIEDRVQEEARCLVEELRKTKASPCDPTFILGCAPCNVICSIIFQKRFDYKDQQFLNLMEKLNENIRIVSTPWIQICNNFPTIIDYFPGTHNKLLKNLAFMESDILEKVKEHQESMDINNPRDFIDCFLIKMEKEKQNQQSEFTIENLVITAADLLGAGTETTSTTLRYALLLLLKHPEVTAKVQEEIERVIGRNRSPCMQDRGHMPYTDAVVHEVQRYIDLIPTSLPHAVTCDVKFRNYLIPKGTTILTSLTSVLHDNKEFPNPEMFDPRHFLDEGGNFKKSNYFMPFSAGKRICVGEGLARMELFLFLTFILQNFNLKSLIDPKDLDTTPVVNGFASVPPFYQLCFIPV
Chain of Cytochrome P450 2C9 (Homo sapiens) (P11712 whole entry, looked up): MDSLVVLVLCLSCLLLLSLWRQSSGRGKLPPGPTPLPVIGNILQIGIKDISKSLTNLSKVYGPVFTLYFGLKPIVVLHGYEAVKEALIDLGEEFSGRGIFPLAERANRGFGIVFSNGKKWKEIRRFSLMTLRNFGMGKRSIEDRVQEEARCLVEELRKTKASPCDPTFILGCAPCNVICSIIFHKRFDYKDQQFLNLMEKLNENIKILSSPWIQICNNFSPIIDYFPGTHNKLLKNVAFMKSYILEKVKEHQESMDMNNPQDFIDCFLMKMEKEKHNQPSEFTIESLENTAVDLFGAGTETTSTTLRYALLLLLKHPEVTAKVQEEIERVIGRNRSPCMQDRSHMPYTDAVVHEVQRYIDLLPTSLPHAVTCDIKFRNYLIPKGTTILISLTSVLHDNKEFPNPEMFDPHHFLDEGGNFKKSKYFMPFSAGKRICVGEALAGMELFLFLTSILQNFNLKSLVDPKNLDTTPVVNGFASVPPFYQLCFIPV
Chain of Cytochrome P450 2D6 (Homo sapiens) (P10635 whole entry, looked up): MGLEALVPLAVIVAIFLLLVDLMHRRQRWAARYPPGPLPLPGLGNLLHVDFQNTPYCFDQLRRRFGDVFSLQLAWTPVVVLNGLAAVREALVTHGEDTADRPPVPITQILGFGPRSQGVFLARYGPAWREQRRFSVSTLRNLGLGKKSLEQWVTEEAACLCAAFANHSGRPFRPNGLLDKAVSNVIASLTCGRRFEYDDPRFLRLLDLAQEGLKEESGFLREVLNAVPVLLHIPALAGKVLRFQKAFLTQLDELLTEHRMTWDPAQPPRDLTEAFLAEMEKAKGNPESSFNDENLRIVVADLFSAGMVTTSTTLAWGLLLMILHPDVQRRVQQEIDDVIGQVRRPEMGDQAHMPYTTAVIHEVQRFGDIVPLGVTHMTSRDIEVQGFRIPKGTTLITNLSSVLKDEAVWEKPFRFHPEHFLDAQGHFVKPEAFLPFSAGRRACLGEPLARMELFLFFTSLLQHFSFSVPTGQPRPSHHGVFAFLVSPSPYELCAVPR
Chain of Guanine nucleotide-binding protein G(i) subunit alpha-1 (Homo sapiens) (P63096 whole entry, looked up): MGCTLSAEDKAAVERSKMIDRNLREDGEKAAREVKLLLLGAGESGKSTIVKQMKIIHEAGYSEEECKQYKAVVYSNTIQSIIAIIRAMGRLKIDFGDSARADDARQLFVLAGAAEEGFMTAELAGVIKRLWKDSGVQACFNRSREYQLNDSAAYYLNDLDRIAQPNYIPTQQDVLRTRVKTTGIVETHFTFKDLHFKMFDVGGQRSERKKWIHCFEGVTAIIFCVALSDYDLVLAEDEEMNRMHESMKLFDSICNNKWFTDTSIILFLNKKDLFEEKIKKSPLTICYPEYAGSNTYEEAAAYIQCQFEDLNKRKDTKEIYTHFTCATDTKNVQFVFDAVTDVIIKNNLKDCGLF

Consider `COC(=O)Nc1nc2ccc(C(=O)c3ccccc3)cc2[nH]1`, for which the result in [1] and in assay [2] was inactive. In addition, the Potency entry in [3] and in [4] was “inactive” in each case.
For the molecule `CC(C)(C)NC(=O)[C@H]1CC[C@H]2[C@@H]3CC[C@H]4NC(=O)C=C[C@]4(C)[C@H]3CC[C@]12C`, the molecule was classed as inactive in [5].
For the molecule `COc1cnc(NS(=O)(=O)c2ccc(N)cc2)nc1`, the result in assay [2] was inactive. The Potency result in assay [3] and in [4] was “inactive” in each case. In addition, the activation in assay [6] was 5.32% (inactive).
`O=C(O)c1cc(=O)[nH]c(=O)[nH]1`: the Potency entry in assay [7], in assay [8], in assay [9], in assay [10], in assay [11] and in assay [14] was “inactive” in each case. For the same molecule, the Potency entry in assay [15] was “inactive”. The caspase-3 activation in assay [12] was 0.389% (inactive). The call in assay [13] and in [2] was inactive.
In the case of `COc1ccccc1OCC(O)COC(N)=O` (centres undefined), in assay [2], the result was inactive. For the same molecule, the Potency result in assay [3] and in assay [4] was “inactive” each time.
Regarding `O=c1oc2c(O)c(O)cc3c(=O)oc4c(O)c(O)cc1c4c23`, the result in [2] was inactive. Besides, the Potency entry in assay [16] and in assay [3] was “inactive” in each case. The Potency in [17] was 31.6 µM (active); in assay [4], 10 µM (active).
Take `CCc1cc(C(N)=S)ccn1`: the Potency result in [7], in [8], in assay [9], in assay [10], in assay [11] and in assay [14] was “inactive” each time. Further, the Potency result in assay [3], in [15] and in [4] was “inactive” each time. In assay [12], the caspase-3 activation was -1.43% (inactive). The molecule was called inactive in assay [13].
Consider `Cn1c(=O)c2c(ncn2CC(O)CO)n(C)c1=O` (centres undefined), for which the outcome in assay [2] was inactive. The Potency result in assay [3] and in assay [4] was “inactive” throughout.
Turning to `NC(N)=NC(N)=NCCc1ccccc1`, the Potency result in assay [7], in assay [8], in [9], in [10], in assay [11] and in assay [14] was “inactive” each time. The Potency entry in [15] is “inactive”. The caspase-3 activation in [12] is 0.291% (inactive). For the same molecule, the molecule was called inactive in [13].
As to `CC[C@H](C)C(=O)O[C@H]1C[C@@H](C)C=C2C=C[C@H](C)[C@H](CC[C@@H]3C[C@@H](O)CC(=O)O3)[C@H]21`, the Potency entry in assay [7], in [8], in assay [9], in [10], in assay [11] and in [14] was “inactive” in each case. Moreover, in assay [15], the Potency result was “inactive”. Besides, in assay [12], the caspase-3 activation was 1.47% (inactive). Besides, the outcome in assay [13] was inactive.

Values taken from PubChem BioAssay (NCATS).
